The target of experiment [1] is Myc proto-oncogene protein (Homo sapiens) (UniProt P01106). The experiment can be described thus: ATG_Myc_CIS: Attagene CIS-FACTORIAL HepG2 Assay for human Myelocytomatosis (Myc) Proto-Oncogene Transcription Factor (AID 2282990). To be noted: HepG2, Attagene cis-reporter transcription factor activity; actives raise or lower the signal. In a few lines: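 Multiplexed cis-reporter transcription in HepG2 cells after 24 h chemical treatment. Reporter mRNA measured by RT-PCR and capillary electrophoresis fluorescence; activity fitted bidirectionally against DMSO control.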

Experiment [2] is described as follows: ATG_NF_kB_CIS: Attagene CIS-FACTORIAL HepG2 Assay for human Nuclear Factor Kappa B (NF-kB) (AID 2282991). To be noted: HepG2 Attagene cis-factorial NF-kB reporter mRNA; actives raise or lower the signal. In a few lines: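 HepG2, transient multi-reporter transfection, cis promoter elements (endogenous TFs). 24 h exposure. Total RNA → RT → PCR → 6-FAM label → HpaI → CE. Gain/loss vs DMSO.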

Experiment [3] is described as follows: ATG_NRF2_ARE_CIS: Attagene CIS-FACTORIAL HepG2 Assay for human Nuclear Factor Erythroid 2 Related Factor 2 (NFR2) response to Antioxidant Response Elements (ARE) (AID 2282992). To be noted: HepG2 Attagene ARE/NRF2 reporter, transcription factor activity; actives raise or lower the signal. The gist of the method:
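Endogenous transcription factor activity in human liver HepG2 cells is tracked via a cis-element-driven reporter within a multiplexed set. mRNA induction is read by RT-PCR and capillary electrophoresis after 24 h, with DMSO as baseline.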

Experiment [4] can be described thus: ATG_Oct_MLP_CIS: Attagene CIS-FACTORIAL HepG2 Assay for human Octamer-Binding Transcription Factor (Oct) (AID 2282993). To be noted: HepG2 Attagene cis-factorial Oct reporter, mRNA; actives raise or lower the signal. The gist of the method: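 HepG2 cells transiently transfected with cis-promoter-driven multiplexed reporter transcription units, dosed for 24 h. Reporter mRNA quantified by RT-PCR, fluorescent labelling, HpaI digestion and capillary electrophoresis; bidirectional fits versus DMSO baseline.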

For experiment [5], the target named is Cellular tumor antigen p53 (Homo sapiens) (UniProt P04637). In words: ATG_p53_CIS: Attagene CIS-FACTORIAL HepG2 Assay for human p53 Transcription Factor (AID 2282994). To be noted: HepG2 p53 cis-element reporter, Attagene mRNA; actives raise or lower the signal. The gist of the method: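 Steps: transfect HepG2 with multiplexed cis reporter constructs; dose chemicals 24 h; extract RNA, reverse-transcribe, PCR-amplify reporter sequences; FAM-label, HpaI-digest, resolve fragments by CE. Activity fitted both directions relative to DMSO.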

The nature of experiment [6]: BSK_3C_TissueFactor: BioMAP Diversity Plus: 3C Assay for Tissue Factor Biomarker Activity (AID 2282997). The settings on record: BioMAP 3C HUVEC, tissue factor biomarker readout; actives raise or lower the signal. The gist of the method: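 Tissue factor on primary human umbilical vein endothelium was read by ELISA 24 h after dosing, gain or loss relative to DMSO. Cytotoxicity ran alongside via SRB (0.1%, TCA-fixed, 560 nm).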

Experiment [7] can be described thus: BSK_3C_VCAM1: BioMAP Diversity Plus: 3C Assay for Vascular cell adhesion molecule 1 (VCAM1) Biomarker Activity (AID 2282999). The settings on record: BioMAP 3C HUVEC, VCAM1 ELISA, cytokine-stimulated; actives raise or lower the signal. The gist of the method: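 Vascular primary endothelium (human umbilical vein) was exposed to chemicals and assayed 24 h later. VCAM-1 levels came from ELISA, with DMSO serving as baseline for bidirectional fitting.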
A general note: ELISA stands for enzyme-linked immunosorbent assay.

Experiment [8] in a line: BSK_4H_Eotaxin3: BioMAP Diversity Plus: 4H Assay for Eotaxin 3 Biomarker Activity (AID 2283000).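 On outcome: CCL26 protein level quantified by ELISA in parallel with SRB cytotoxicity check.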 To be noted: primary human endothelial cells (HUVEC); actives raise or lower the signal. In a few lines: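 Human umbilical vein endothelial cells (BSK_4H system) dosed with test chemical; Eotaxin-3 (CCL26) measured by ELISA 24 h after dosing. Bidirectional curve fitting relative to DMSO negative control as baseline.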

The nature of experiment [9]: BSK_3C_uPAR: BioMAP Diversity Plus: 3C Assay for Urokinase-type plasminogen activator receptor (uPAR) Biomarker Activity (AID 2282998). The settings on record: BioMAP 3C HUVEC, uPAR biomarker ELISA; actives raise or lower the signal. The gist of the method:
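Human umbilical vein endothelial primary cells were exposed to test chemical for 24 h. Cell-surface uPAR was then quantified by ELISA, and responses were fitted bidirectionally against DMSO as negative control and baseline.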

For experiment [10], the target named is human Peroxisome Proliferator-activated Receptor alpha (PPARa), PPARA (gene 5465) (UniProt Q07869). The experiment can be described thus: ATG_PPARa_TRANS: Attagene TRANS-FACTORIAL HepG2 Assay for human Peroxisome Proliferator-activated Receptor alpha (PPARa) (AID 2283001; active means hit-call score of the fitted dose curve at least 0.9, where 1 is the maximum). The gist of the method: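 Cells (HepG2) are transfected with multiple reporter transcription units, exposed to chemical for 24 h, then total RNA is reverse-transcribed and amplified. Labelled products are quantified by capillary electrophoresis; induction is referenced to DMSO.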

Results filed as inconclusive are left out. Activity calls are given as the source filed them. How the source made its calls, unless noted: active means hit-call score of the fitted dose curve at least 0.9, where 1 is the maximum; inactive means score below 0.9.

Chain of Cellular tumor antigen p53 (Homo sapiens) (P04637 whole entry, looked up, the tested form may be a part): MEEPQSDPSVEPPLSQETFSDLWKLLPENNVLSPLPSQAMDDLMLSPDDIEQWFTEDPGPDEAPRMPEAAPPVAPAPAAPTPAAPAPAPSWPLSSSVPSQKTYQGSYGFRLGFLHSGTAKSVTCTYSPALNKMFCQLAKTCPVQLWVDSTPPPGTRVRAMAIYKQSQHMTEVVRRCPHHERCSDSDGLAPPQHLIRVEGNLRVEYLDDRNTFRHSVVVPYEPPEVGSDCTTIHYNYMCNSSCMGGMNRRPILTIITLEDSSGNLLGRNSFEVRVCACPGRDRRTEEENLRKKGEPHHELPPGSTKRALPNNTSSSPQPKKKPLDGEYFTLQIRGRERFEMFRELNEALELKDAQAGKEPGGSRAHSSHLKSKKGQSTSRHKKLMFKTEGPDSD
Chain of human Peroxisome Proliferator-activated Receptor alpha (PPARa), PPARA (gene 5465) (Q07869 whole entry, looked up): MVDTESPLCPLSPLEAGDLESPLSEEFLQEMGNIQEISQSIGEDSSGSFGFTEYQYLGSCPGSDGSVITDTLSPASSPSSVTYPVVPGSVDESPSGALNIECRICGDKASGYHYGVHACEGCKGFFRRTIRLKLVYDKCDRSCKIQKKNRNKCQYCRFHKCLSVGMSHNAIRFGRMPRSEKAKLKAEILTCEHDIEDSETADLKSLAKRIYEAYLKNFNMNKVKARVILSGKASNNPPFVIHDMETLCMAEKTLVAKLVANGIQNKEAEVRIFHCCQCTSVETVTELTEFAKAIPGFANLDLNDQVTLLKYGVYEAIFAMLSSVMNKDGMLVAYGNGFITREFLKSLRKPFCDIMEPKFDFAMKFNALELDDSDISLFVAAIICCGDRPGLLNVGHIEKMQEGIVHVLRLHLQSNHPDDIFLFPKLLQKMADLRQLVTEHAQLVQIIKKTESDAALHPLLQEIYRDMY
Chain of Myc proto-oncogene protein (Homo sapiens) (P01106 whole entry, looked up): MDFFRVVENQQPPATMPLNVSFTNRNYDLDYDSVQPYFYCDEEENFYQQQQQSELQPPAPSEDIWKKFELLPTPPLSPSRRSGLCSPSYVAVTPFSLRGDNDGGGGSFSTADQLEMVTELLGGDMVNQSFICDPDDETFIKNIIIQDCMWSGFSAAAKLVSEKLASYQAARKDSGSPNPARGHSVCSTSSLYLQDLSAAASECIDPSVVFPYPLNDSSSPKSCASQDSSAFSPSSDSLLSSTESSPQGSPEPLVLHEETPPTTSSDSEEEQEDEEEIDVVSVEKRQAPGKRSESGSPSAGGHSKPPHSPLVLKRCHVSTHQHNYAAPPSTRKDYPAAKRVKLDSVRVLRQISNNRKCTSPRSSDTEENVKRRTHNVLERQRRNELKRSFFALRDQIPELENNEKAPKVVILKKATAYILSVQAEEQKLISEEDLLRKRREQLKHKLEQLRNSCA

As to `COc1cccc2c1C(=O)c1c(O)c3c(c(O)c1C2=O)C[C@@](O)(C(=O)CO)C[C@@H]3O[C@H]1C[C@H](N)[C@H](O)[C@H](C)O1`, the AC50 (in general, the concentration at which the activity in the assay is half-maximal) was 2.48 µM (active) in experiment [1]; 0.653 µM (active) in [2]; 1.56 µM (active) in [3]; 0.719 µM (active) in experiment [4]; 2.24 µM (active) in experiment [5].

For the compound `c1cc(-c2ccncc2)ccn1`, the result in experiment [1], in experiment [2], in experiment [3], in [4], in experiment [5] and in experiment [6] was inactive. For the same compound, the result in experiment [7] and in experiment [8] was inactive.

For `O=c1c(O)c(-c2ccc(O)c(O)c2)oc2cc(O)cc(O)c12`, the outcome in experiment [1], in [2], in [4] and in experiment [10] was inactive. In addition, the AC50 in experiment [3] was 27 µM (active); in [5], 65.6 µM (active); in [6] it was 15.6 µM (active); in [9] it was 13.7 µM (active); in [7] it was 32 µM (active); in [8] it was 24.4 µM (active).

As for `Nc1ccccc1N`, the result in experiment [1], in experiment [2], in [6] and in experiment [8] was inactive. The AC50 in experiment [3] was 9.26 µM (active); in experiment [4], 29 µM (active); in experiment [5], 32.4 µM (active); in experiment [9], 4.58 µM (active); in [7], 11 µM (active).

In the case of `CCCCCCCC=O`, the call in experiment [1], in experiment [2], in [3], in experiment [4], in experiment [5] and in experiment [6] was inactive. Further, the outcome in experiment [9], in [7], in experiment [8] and in experiment [10] was inactive.

Take `CC1=C(/C=C/C(C)=C/C=C/C(C)=C/CO)C(C)(C)CCC1`: the AC50 in [1] is 139 µM (active); in [3], 44.2 µM (active); in [7], 33 µM (active); in experiment [8], 15.6 µM (active). In addition, the outcome in [2], in experiment [4], in [5] and in experiment [6] was inactive.

On to `Cc1ccc(C)c(C)c1`, for which the call in [1], in experiment [2], in [3], in [4], in [5] and in experiment [6] was inactive. The outcome in experiment [9], in experiment [7], in experiment [8] and in experiment [10] was inactive.

For `CC(C)c1ccc(C(=O)N=C(N)N)cc1S(C)(=O)=O`, the compound was called inactive in experiment [1], in experiment [2], in [3], in experiment [4], in experiment [5] and in [6]. The result in experiment [7] and in experiment [8] was inactive.

Turning to `Cc1ccc(N(C)C)cc1`, the compound was called inactive in [1], in experiment [2], in experiment [3], in experiment [4], in [5] and in experiment [6]. In addition, the result in experiment [7] and in [8] was inactive.

As to `CCCCCCOCCO`, the result in [1], in experiment [2], in [3], in experiment [5], in experiment [6] and in [9] was inactive. The outcome in experiment [7], in experiment [8] and in experiment [10] was inactive.

Take `C[Si]1(C)O[Si](C)(C)O[Si](C)(C)O[Si](C)(C)O1`: the call in experiment [1], in [2], in [3], in experiment [5], in experiment [6] and in [9] was inactive. Further, the outcome in [7] and in experiment [8] was inactive.

For `CN1CCN(Cc2cc(-c3ccc4[nH]c(=O)oc4c3)co2)[C@@H](c2ccc(F)cc2)C1`, the result in experiment [1], in experiment [6], in experiment [7], in experiment [8] and in [10] was inactive. The concentration at half-maximal activity (AC50) in experiment [2] was 8.72 µM (active); in [3] it was 61.4 µM (active); in experiment [5] it was 12.1 µM (active); in experiment [9], 26.7 µM (active).

On to `CNC(=O)[C@H]1O[C@@H](n2cnc3c(NCc4cc(Cl)ccc4OCc4cc(C)no4)ncnc32)[C@H](O)[C@@H]1N`, for which the outcome in [1], in experiment [2], in experiment [3], in [5], in experiment [6] and in experiment [9] was inactive. The outcome in experiment [7] and in experiment [8] was inactive.

`Cc1cccc(Nc2cc(Cl)nc(SCC(=O)O)n2)c1C`: the result in [1], in [2], in [3], in [5], in experiment [6] and in experiment [9] was inactive. The result in experiment [7] and in experiment [8] was inactive.

Take `Nc1ccc(S(=O)(=O)c2ccc(N)cc2)cc1`: the call in [1], in experiment [2], in experiment [3], in experiment [5], in [6] and in [9] was inactive. Besides, the result in experiment [7] and in experiment [8] was inactive.

Consider `COc1cc(C=O)ccc1O`, for which the compound was classed as inactive in experiment [1], in [2], in experiment [3], in experiment [5], in experiment [6] and in experiment [9]. Moreover, the result in experiment [7] and in experiment [8] was inactive.

For the compound `C1CCC(SSC2CCCCC2)CC1`, the compound was classed as inactive in experiment [1], in experiment [2], in [5], in experiment [9] and in experiment [10]. Further, the AC50 was 75.5 µM (active) in experiment [3], 20 µM (active) in experiment [6], 26.5 µM (active) in experiment [7] and 32.7 µM (active) in experiment [8].

For the compound `Cc1nc(-c2ccc3c(c2)CCN(CCC2CCC(NC(=O)/C=C/c4ccc(F)cc4)CC2)CC3)no1` (stereo not given), the result in experiment [1], in experiment [2], in experiment [3], in [5], in experiment [6] and in [9] was inactive. Also, in [10], the call was inactive. The AC50 in [7] was 12.8 µM (active); in [8] it was 12.9 µM (active).

Take `CCc1c(C(=O)NN2CCCCC2)nn(-c2ccc(Cl)cc2Cl)c1-c1ccc(Br)cc1`: the compound was classed as inactive in experiment [1], in [2] and in [5]. For the same compound, the half-maximal activity concentration (AC50) in experiment [3] is 1.53 µM (active); in experiment [6], 11.7 µM (active); in experiment [9] it was 6.7 µM (active); in [7] it was 11.1 µM (active); in [8] it was 8.48 µM (active).

With `Cc1nc(C)nc(N2C[C@@H](C)N(c3ccnc([C@@H](C)O)n3)[C@@H](C)C2)n1`, the outcome in experiment [1], in experiment [2], in experiment [3], in experiment [5], in experiment [6] and in experiment [7] was inactive. In addition, the result in experiment [8] was inactive. For the same compound, the concentration at half-maximal activity (AC50) in [9] is 12.9 µM (active).

On to `Oc1ccc2c(c1)OC[C@@H](N1CCC(O)(c3ccc(F)cc3)CC1)[C@H]2O`, for which the result in experiment [1], in experiment [2], in experiment [5], in experiment [6], in experiment [7] and in [8] was inactive. Also, the compound was classed as inactive in experiment [10]. Also, the AC50 in [3] was 23.4 µM (active); in [4], 27.1 µM (active).

`Cc1cc(=O)[nH]c(=S)[nH]1`: the compound was classed as inactive in [1], in [2], in [3], in [5], in [6] and in experiment [9]. Further, the outcome in [7] and in [8] was inactive.

The values above are taken from PubChem BioAssay (EPA / NIEHS).
